TROY NFkB inh: inhibitors of TROY-driven NF-kB signaling, primary screen, Q293 LMP1-TROYcd cells, NF-kB luciferase, uHTS | Q293 LMP1-TROYcd NF-kB luciferase reporter, 4 h | inhibition, % at 10 µM | 360,000 compounds, 0.98% hits | AID 1347056, 2019;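 active means compounds whose plate-normalised and pattern-corrected inhibition of the luciferase reporter signal at the single screening dose is 50% or more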
HIF-2a inh: HIF-2a reporter inhibitors, primary screen, luminescence, 786-0 RCC cells. inhibition, % at 18.8 µM. 786-0 RCC cells HIF-2a reporter, luciferase luminescence, overnight. 360,000 compounds, 0.72% hits;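 active means inhibition of the luminescence signal of 40% or more relative to plate controls, in a single-dose primary screen at 18.75 µM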
TRPM1 prom inh: inhibitors of MITF-dependent TRPM1 promoter reporter, primary screen, cell-based, SK-MEL-5, single point, luciferase; 330,000 compounds, 0.83% hits; SK-MEL-5 TRPM1 promoter luciferase, 24 h; AID 488899, 2010; inhibition, % at 12.5 µM;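 active means mean inhibition across replicates of 60% or more, whatever share of single replicates reaches that level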
TWEAK Fn14 block: inhibitors of TWEAK-Fn14 signaling, primary screen, luciferase reporter cells, uHTS; TWEAK-stimulated Fn14 reporter cells, luciferase luminescence, 8 h; inhibition, % at 10 µM; 360,000 compounds, 2% hits; in the data active means inhibition above about 50%
Shn3 inh set2: reduction of Shn3 3'UTR firefly luciferase signal, primary screen, Schnurri-3 inhibitor project, cell-based, Clone20 osteoblasts, set 2; Clone20 osteoblast Shn3 3'UTR firefly luciferase, 24 h; 360,000 compounds, 0.52% hits; AID 588674, 2011; inhibition, % at 12.5 µM;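 active means mean inhibition of at least 75% with every replicate also reaching 75%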;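 further: 0% = median of neutral control wells and 100% = pilot-screen positive control compound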
EBV LMP1 NFkB: EBV LMP1-driven NF-kappaB luciferase reporter inhibitors, primary screen, cell-based, luminescence, single point. inhibition, % at 12.5 µM. 350,000 compounds, 0.69% hits. LMP1-induced NF-kappaB luciferase reporter cells; in the data active means inhibition above about 41%;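 further: 0% = neutral control wells and 100% = reference inhibitor control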
* = called active by the depositor; · = no result shown. Most compounds without a hit are left out; they make up all but 3.4% or so of the library.

SMILES	TROY NFkB inh	HIF-2a inh	TRPM1 prom inh	TWEAK Fn14 block	Shn3 inh set2	EBV LMP1 NFkB
COc1ccc(S(=O)(=O)NNC(=O)C2Cc3c(ccc4ccccc34)O2)cc1 (centres undefined)	30	13	6	29	61	44*
O=C(c1noc2c1CCCCC2)N1CCOCC1	-2	2	8	-14	7	-12
CC(=O)CC1c2cc(F)ccc2C=C(c2ccsc2)N1c1ccc(C#CC2(O)CCCCC2)cc1 (centres undefined)	-13	-10	·	57*	·	·
CN(C)CCCn1c2c3ccccc3ccc2c2oc(=O)c3ccccc3c21	-36	-94	80*	-32	-84	-23
O=C1CCCC/C=C\C[C@H](CC(=O)N(CCO)Cc2ccccc2)C(=O)NCCO1	5	5	2	0	-17	7
S=C(Nc1ccccc1)Nc1ccccn1	-23	-120	·	-19	-7	-3
Cc1ccc(C(=O)Nc2cccc(C(F)(F)F)c2)cc1NC(=O)c1ccno1	5	-15	-13	-36	4	46*
CC(=O)Nc1ccc(-c2cn3cc(C)ccc3n2)cc1	-74	-109	-17	3	-14	-7
O=C(O)CCC(=O)NNC(=O)CCCOc1ccc(Cl)cc1Cl	-6	2	10	97*	-1	-4
CCCCCCc1cc2cc(C(=O)Nc3cccc(OC)c3)c(=O)oc2cc1O	36	8	35	59*	1	5
CSc1cccc(NC(=O)C(=O)NCc2ccccc2)c1	-24	-8	-11	-6	-12	0
O=C(NCCc1ccccn1)c1ccc(OC2CCN(Cc3ccccn3)CC2)cc1	49	-35	5	29	-18	-9
C=CCNc1nc(-c2ccccn2)nnc1-c1ccccc1	16	7	78*	-10	91*	-41
CCOC(=O)C1(C)CCN1C(=O)c1ccccc1C(F)(F)F (centres undefined)	-10	-1	·	1	-9	·
O=C(CCCN1C(=O)/C(=C\c2cccs2)SC1=S)Nc1ccc(O)cc1	22	9	0	2	-1	20
Cc1ccc(-n2nnnc2SCC(=O)NCC2CCCO2)cc1C (centres undefined)	-22	-11	1	3	-19	-7
CS(=O)(=O)Nc1ccc(C2=NN(S(C)(=O)=O)C(c3ccccc3)C2)cc1 (centres undefined)	-26	-66	-8	-18	-9	66*
Cc1c(CCC(=O)NCCCCCC(=O)O)c(=O)oc2c(C)c3oc4c(c3cc12)CCCC4	8	33	-6	-5	20	15
O=C(Nc1nccs1)c1ccc2sc([C@H]3C[C@H](O)[C@@H](CO)O3)nc2c1	-34	-162	·	0	-14	·
CCN1CCN(c2ncnc3c2cnn3-c2ccc(C)cc2C)CC1	5	-4	-9	-15	-20	-20
COc1ccccc1/C=C/C(=O)c1ccc(Cl)cc1	-5	-68	-32	14	-24	68*
COc1ccc([C@@]23Oc4cc(OC)cc(OC)c4[C@]2(O)[C@H](O)[C@H](C(=O)N(C)C)[C@H]3c2ccccc2)cc1	34	56*	66*	87*	91*	82*
CC(C)OCCCNC(=O)c1ccccc1NC(=O)C1=CSCCO1	-10	5	0	-7	-2	-12
COc1ccc(CNC(=O)CN2C(=O)C(c3ccccc3)Oc3cccnc32)cc1 (centres undefined)	5	7	·	1	3	1
COc1ccc(CC(=O)Nc2cccc3ccccc23)cc1OC	0	6	15	16	37	-1
c1csc(-c2nnc(-c3ccc(N4CCOCC4)cc3)o2)c1	-3	-79	-17	59*	-10	21
Cn1c(NCc2ccco2)nc2c1c(=O)n(Cc1ccc(Cl)c(Cl)c1)c(=O)n2C	29	29	14	50*	52	19

Screening data as filed in PubChem.
